An excerpt weighted towards active compounds, which were near 9.4% of everything screened.
NPC1 promoter act: activates the NPC1 promoter. Huh7 NPC1 promoter luciferase reporter, 24 h. Potency, µM (top dose mostly 9.22 µM), actives largely listed as activators. hit rate 2.4% among 320,000. AID 485313; note: nearly all actives have a fitted effect of over 60% in size
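Readout is luciferase luminescence, reflecting NPC1 promoter activation in stably transfected Huh7 cells after 24 h compound exposure at 37 °C in reduced-serum medium with 10% FBS.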
FLuc counter: firefly luciferase modulation, counter-screen for miR-21 project; Potency, µM (highest dose often 57.5 µM), hits mostly inhibitors; hit rate 6.9% among 360,000; purified FLuc, Km substrates, luminescence inhibition; P08659; note: nearly all actives have a fitted effect of over 55% in size
Target sequence (P08659 whole entry, looked up): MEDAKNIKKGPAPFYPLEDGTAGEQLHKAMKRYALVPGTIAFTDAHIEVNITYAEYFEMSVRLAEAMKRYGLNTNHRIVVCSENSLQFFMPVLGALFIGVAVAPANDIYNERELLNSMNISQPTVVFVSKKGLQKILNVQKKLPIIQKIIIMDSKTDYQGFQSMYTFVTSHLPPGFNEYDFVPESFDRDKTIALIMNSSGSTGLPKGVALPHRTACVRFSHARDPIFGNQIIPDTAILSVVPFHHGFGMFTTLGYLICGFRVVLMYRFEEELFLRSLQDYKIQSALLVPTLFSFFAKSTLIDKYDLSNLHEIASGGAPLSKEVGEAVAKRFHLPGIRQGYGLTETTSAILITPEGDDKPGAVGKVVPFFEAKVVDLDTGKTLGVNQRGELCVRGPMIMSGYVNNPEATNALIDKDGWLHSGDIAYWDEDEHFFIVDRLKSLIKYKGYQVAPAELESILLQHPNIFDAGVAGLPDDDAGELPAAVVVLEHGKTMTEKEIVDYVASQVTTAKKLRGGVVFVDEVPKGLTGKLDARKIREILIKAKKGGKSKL
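Biochemical qHTS of compounds, final roughly 60 µM downward over six points, against 10 nM purified firefly luciferase using Km concentrations of substrates (10 uM D-luciferin, 10 uM ATP) in Tris acetate pH 7.5 buffer; luminescence output.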
ELG1 repair inh: ELG1-dependent DNA repair inhibition. HEK293T ELG1-luciferase reporter, luminescence, 16 h; DNA damage induced by 5-fluorouridine. hit rate 2.3% among 330,000. AID 504467. Potency, µM (series often up to 46.1 µM), actives largely listed as inhibitors; note: nearly all actives have a fitted effect of over 55% in size
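HEK293T cells expressing luciferase-tagged ELG1 (2,000/well) received 5-Fluorouridine plus compound or DMSO for 16 hr at 37 °C. Luciferase was read by ONE-Glo luminescence after 30 min at room temperature.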
ELG1 genotox: induces genotoxicity in HEK293T cells with luciferase-tagged ELG1. HEK293T ELG1-luciferase reporter, luminescence, 16 h. Potency, µM (doses to about 46 µM), usual class: activators. hit rate 1.3% among 330,000; note: nearly all actives have a fitted effect of over 60% in size
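HEK293T cells expressing luciferase-tagged ELG1 were exposed to compound or DMSO vehicle for 16 hr at 37 °C and 5% CO2. Luciferase activity was then measured with ONE-Glo after 30 min at room temperature.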
SMN2 splice enh: enhancers of SMN2 splice variant expression; HEK293 SMN2-luciferase splicing reporter, luminescence, 30-36 h; Potency, µM (series often up to 46.1 µM), actives largely listed as activators; hit rate 2.8% among 210,000; AID 1458; note: nearly all actives have a fitted effect of over 55% in size
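HEK293 cells carry an SMN2 minigene-luciferase reporter in which exon 7 inclusion puts luciferase in frame. Cells were seeded at 2000 cells/well, attached for 10-12 hours, then exposed to compounds for 30-36 hours at 37C before ONE-Glo luminescence.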
Rab9 promoter act: Rab9 promoter activation. Huh7 Rab9 promoter-luciferase reporter, luminescence, 24 h. Potency, µM (top dose mostly 9.22 µM), hits mostly activators. hit rate 2.8% among 320,000; note: nearly all actives have a fitted effect of over 60% in size
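Steps: seed 1500 Huh7 Rab9-luc cells per well, rest 2 h at 37 °C; add compound in DMSO; incubate 24 h; add luciferase reagent, 10 min ambient; read luminescence.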
A number is an active result; i = inactive; ? = inconclusive; nt = no result given; [ ] = dose if it differs, or a comment. Calls come from the whole dose curve; as a rule, active = well fitted curve in the direction sought with a large enough effect; inconclusive = small, poorly fitted or top-dose-only effect, or another doubt; inactive = no such curve, though single readings can be large; an effect the other way counts as inactive or inconclusive.

SMILES	NPC1 promoter act	FLuc counter	ELG1 repair inh	ELG1 genotox	SMN2 splice enh	Rab9 promoter act
CC1CCCC(C)N1C(=O)CSc1ccc(-c2ccc3c(c2)OCCO3)nn1 (centres undefined)	i	13.5µM	i	i	nt	i
CCCCCc1ccc(OCCCC[n+]2ccccc2)c(CCCCC)c1	i	i	13µM	i	i	i
CCOC(=O)c1sc2nc(C)nc(NCc3ccccc3)c2c1C	i	i	23.1µM	i	nt	i
COc1cccc(-c2ccc3c(N)c(C(=O)NCc4ccc(Cl)cc4)sc3n2)c1	nt	i	nt	nt	i	nt
CN(C)c1ncc2ncc(=O)n(Cc3cccs3)c2n1	nt	nt	nt	nt	i	nt
Cc1ccc(NC(=O)c2ccc(CSc3ccccn3)cc2)c(O)c1	i	24µM	i	i	nt	i
O=C(Nc1ccc(Br)cc1)c1cc(S(=O)(=O)N2CCc3ccccc32)ccc1F	nt	i	nt	nt	nt	nt
COc1ccc(C)cc1Nc1cc(C)nc(C)n1	nt	i	nt	nt	nt	nt
O=C(c1cc(-c2ccc(F)cc2)on1)N1CCCCCC1	0.891µM	5.36µM	?	?	nt	1.41µM
O=C(COCc1cc(-c2cccs2)on1)Nc1cccc(Cl)c1Cl	nt	i	nt	nt	nt	nt
CCN(CC)S(=O)(=O)c1cccc(NC(=O)CNc2cccc(S(=O)(=O)N3CCOCC3)c2)c1	i	i	?	i	nt	i
COc1ccc([C@]23Cc4cc(OC)c(OC)cc4C(O2)C2=C(CC(C)(C)CC2=O)O3)cc1	i[1.84 µM]	i[11.5 µM]	nt	nt	nt	i[1.84 µM]
O=C(Nc1nccs1)c1ccc(S(=O)(=O)NCc2cccs2)cc1	i	i	18µM	i	i	i
Cc1nn2cc(-c3ccc(Cl)cc3)cnc2c1Cl	3.55µM	?	?	?	5.62µM	3.16µM
Cn1ccnc1SCC(=O)c1cc2ccccc2o1	?	9.53µM	?	?	i	?
O=C(Nc1c(F)cc(F)cc1Br)c1cc(S(=O)(=O)N2CCN(c3ccccn3)CC2)ccc1F	i	i	?	i	i	i
CSc1ccccc1NC(=O)CSCc1ccc(C)cc1	i	i	i	i	i	i
O=C(CSc1nnc(-c2cccs2)o1)N1CCCCC1	2.51µM	21.3µM	?	9.2µM	12.6µM	1.58µM
CC(=O)Nc1cccc(-c2nc3ccccc3s2)c1	?	9.53µM	?	?	12.6µM	2.24µM
O=C(COc1ccccc1)Nc1ccncc1	i	i	i	i	nt	i
CCS(=O)(=O)Nc1ccc(C2=NN(C(=O)c3ccco3)C(c3cccs3)C2)cc1 (centres undefined)	i	i	i	i	nt	i
O=C(c1ccco1)N(CCCN1CCOCC1)c1nc(-c2ccc(F)cc2)cs1	i	i	9.2µM	i	i	i
CCOC(=O)c1c(C)nc2sc(C(N)=O)c(N)c2c1-c1ccc(OC)cc1	i	i	13µM	i	i	i
CC(=O)Nc1ccc(NC(=O)CSc2nc3ccccc3nc2N2CCOCC2)cc1	nt	i	nt	nt	i	nt
Cc1cc(Cl)ccc1OCC(=O)NNC(=O)C1CCN(c2ncnc3sc(C)c(C)c23)CC1	i	i	?	i	nt	i
SMILES	NPC1 promoter act	FLuc counter	ELG1 repair inh	ELG1 genotox	SMN2 splice enh	Rab9 promoter act
Cc1ccc(/C=C/C(=O)c2ccccc2O)cc1	i	1.2µM	?	?	nt	i
COc1ccc(Cl)cc1NC(=O)Cn1cc(C(=O)c2ccncc2)c(=O)c2cc(C)ccc21	nt	i	nt	nt	nt	nt
COc1ccc(C(=O)COC(=O)c2cc(=O)[nH]c3ccccc23)c(OC)c1	3.16µM	?	?	?	nt	2.24µM
NC(=NCc1ccc(Cl)cc1Cl)NC(=O)c1nc(Cl)c(N)nc1N	nt	nt	nt	nt	i	nt
O=C(O)Cc1sc(Nc2cccc3ccccc23)nc1-c1ccc(Cl)cc1	i	i	i	i	nt	i
Cc1c(C(=O)/C=C/c2cccs2)oc2ccc(F)cc12	3.98µM	0.675µM	?	?	i	3.98µM
O=C(O)CN1C(=O)/C(=C\c2cc(Br)ccc2OCc2ccc(Cl)cc2)SC1=S	i	i	i	i	nt	i
Clc1ccc(-c2noc(CCCOc3ccccc3)n2)cc1	i	i	i	i	i	i
CC(=O)c1cc(-c2ccc(F)cc2)n(CCC(=O)Nc2nc3ccc(C)cc3s2)c1C	nt	i	nt	nt	nt	nt
O=C(CCN1C(=O)/C(=C/c2cccs2)SC1=S)Nc1ccc(C(=O)O)c(O)c1	i	16.9µM	i	i	nt	i
COc1cccc(NC(=O)CSc2nnc3[nH]c(=O)cc(-c4ccccc4)n23)c1	nt	1.2µM	nt	nt	nt	nt
CCS(=O)(=O)N1Cc2ccccc2CC1C(=O)Nc1nccs1 (centres undefined)	i	?	?	?	17.8µM	i
COc1ccc(/C=N/Nc2nccnc2Cl)c(OC)c1	i	10.7µM	?	?	i	?
